Screens as filed in PubChem BioAssay.
14-3-3 PPI: 14-3-3 gamma protein interaction modulation; P61981; 160,000 tested, 0.19% active; AID 422; inhibition, % at 40 µM; FP, 14-3-3gamma / TMR-pS259-Raf peptide binding; in the data active = inhibition above about 30%;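 also: 0% = protein plus tracer without compound and 100% = blank with tracer alone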
An asterisk follows results filed as active. This is one part of a sample in which hits are shown more often than they occur.

SMILES	14-3-3 PPI
O=[N+]([O-])c1ccc(N2CCCC2)c2ccccc12	-4
O=[N+]([O-])c1ccc(N2CCCC2)c2nonc12	200*
O=[N+]([O-])c1ccc(Cl)c2nonc12	-37
CC1=Nc2ccccc2Sc2ccccc21	2
C=CCOc1ccc(C2SCC(=O)Nc3c2c(=O)[nH]n3C2CCCC2)cc1 (centres undefined)	3
